# Experimental data taken from PubChem BioAssay AID602393 (Broad Institute, 2012).
# The whole screen tested about 350,000 compounds, of which about 7,000 (2%) were called active. Shown is part of a subset that was picked to be rich in actives. Unmarked numbers belong to inactive results. Rule as the data show it: active = activation above about 40%; inconclusive = no clear call, values can overlap the other calls; inactive = below that.
# Experiment: raisers of Bmi1 knock-in reporter signal – mouse ES cells, Bmi1 luciferase knock-in, single point, esBAF inhibitor project, primary screen (AID 602393);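 also: 0% = median of the plate's neutral control wells and 100% = double that signal; a rise in the Bmi1 reporter signal indicates esBAF inhibition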
# Details: 24 h, at 12.5 µM, stronger effect = higher value, 100% = twice the neutral-well signal
row,SMILES,reporter increase
1,COc1ccccc1S(=O)(=O)N[C@@H]1CC[C@@H](CCNC(=O)C2CCCCC2)O[C@@H]1CO,-1.9%
2,Fc1ccccc1COc1cccc2cccnc12,45.7% (active)
3,COc1cccc(CNC(=O)[C@@H]2[C@@H](CO)[C@@H]3Cn4c(ccc(-c5cccnc5)c4=O)[C@@H]3N2C)c1,0.488%
4,Cc1ccc(SCC(=O)NC(=O)NCc2ccco2)c(C)c1,-6.07%
5,O=C(COC(=O)Cc1ccc(Cl)cc1Cl)NCc1ccco1,-12.6%
6,CN(C)CC(=O)N[C@@H]1CC[C@H](CC(=O)NCc2ccc(Cl)cc2)O[C@H]1CO,2.07%
7,C[C@@H]1CN([C@@H](C)CO)C(=O)Cc2cc(NC(=O)Nc3cccc4ccccc34)ccc2O[C@@H]1CN(C)CC1CCCCC1,-7.15%
8,COC(=O)c1ccc(CNC(=O)c2ccc(S(=O)(=O)N3CCCCCC3)cc2)cc1,1.32%
9,Clc1cccc(Cl)c1Cn1nnc(-c2cccs2)n1,69.1% (active)
10,CCn1c(=N)n(CC(=O)c2cccc(OC)c2)c2ccccc21,64.8% (active)
11,C[C@@H](O)C#Cc1cnc2c(c1)C(=O)N([C@@H](C)CO)C[C@H](C)[C@H](CN(C)C(=O)c1ccccc1F)O2,-1.43%
12,C[C@@H]1CN([C@H](C)CO)C(=O)c2cc(C#CC3(O)CCCC3)cnc2O[C@H]1CN(C)Cc1ccncc1,-2.58%
13,CCOc1ccc(Nc2oc(Cc3ccccc3)nc2C#N)cc1,52% (active)
14,O=[N+]([O-])c1ccc(N2CCOCC2)cc1,6.61%
15,COc1ccc(/C(C)=N/NC(=O)c2ccc3nc[nH]c3c2)cc1,-4.25%
16,C/C=C/c1cnc2c(c1)C(=O)N([C@H](C)CO)C[C@H](C)[C@@H](CN(C)C(=O)c1cccc(F)c1)O2,1.29%
17,O=C(C[C@@H]1CC[C@@H]2[C@H](COC[C@H](O)CN2C(=O)Cc2ccccc2)O1)NC1CCC1,-8.39%
18,Cc1ccc(Nc2nc(C)cc(C)c2C(N)=O)cc1,-0.241%
19,CCOC(=O)c1ccccc1CN1C(=O)c2ccccc2S1(=O)=O,0.163%
20,Cc1c(C(=O)OCC(=O)N2CCCC2=O)oc2ccccc12,18.9%
21,CCCNC(=O)N(C)C[C@H]1Oc2ncc(-c3ccc(F)cc3)cc2C(=O)N([C@H](C)CO)C[C@H]1C,1.97%
22,COc1cccc(-c2cc3nc4c(c(N5CCC6(CC5)OCCO6)n3n2)CCCC4)c1,42.7% (active)
23,COc1ccccc1-c1cn(CC[C@H]2CC[C@H](NC(=O)C3CCOCC3)[C@@H](CO)O2)nn1,0.605%
24,O=C(Cc1ccccn1)c1ccc(O)cc1O,7.66%
25,O=C(C[C@@H]1CC[C@H]2[C@@H](COC[C@@H](O)CN2S(=O)(=O)c2cccc(Cl)c2)O1)N1CCCCC1,-2.86%
26,O=C(C[C@H]1C=C[C@H](NC(=O)C2CCC2)[C@H](CO)O1)NCCCN1CCOCC1,1%

row,SMILES,reporter increase
1,N#CNC1=NCN(CCc2ccccc2)CN1,-7.73%
2,Cc1ccccc1NC(=S)NC(=O)Cc1ccc(Cl)cc1,5.51%
3,O=C(COC(=O)c1cc(=O)[nH]c2ccccc12)NCc1cccc(Cl)c1,-2.45%
4,CCS(=O)(=O)c1ccc(-c2cccc(NC(=O)c3ccc(Br)o3)c2)nn1,-4.52%
5,COc1cc2ccccc2cc1C(=O)Nc1ccccc1C,71.4% (active)
6,COc1ccc(C(=O)NC(=S)NC2CCCCC2)cc1,53.2% (active)
7,C[C@@H]1CCCCO[C@H](CN(C)C(=O)Cc2ccccc2)[C@H](C)CN([C@H](C)CO)C(=O)c2cc(NS(=O)(=O)c3cn(C)cn3)ccc2O1,5.86%
8,COc1ccc(S(=O)(=O)Nc2cccc3c2O[C@@H](CN(C)S(=O)(=O)c2ccccc2)[C@@H](C)CN([C@@H](C)CO)C3=O)cc1,1.5%
9,COc1ccccc1NC(=O)Nc1nc(CC(=O)Nc2ccccc2F)cs1,1.14%
10,CC(=O)c1cccc(NC(=S)N2CCCC2)c1,3.72%
11,C[C@H]1CN([C@@H](C)CO)C(=O)c2cccc(NS(=O)(=O)c3ccc(F)cc3)c2O[C@@H]1CN(C)CC1CC1,-4.49%
12,O=C(NCc1ccccn1)c1cc(-c2ccccc2Cl)on1,54.4% (active)
13,CC(C)C(=O)Nc1c(C(=O)c2ccc(F)cc2)oc2ccccc12,-8.19%
14,CNC[C@H]1Oc2cc(-c3cccnc3)ccc2S(=O)(=O)N([C@@H](C)CO)C[C@H]1C,3.67%
15,O=C(c1nnc(-c2ccc(Cl)cc2)o1)C1CCCC1,19.6%
16,COc1ccc(CN(C)C[C@H]2OCCCC[C@H](C)Oc3ccc(NC(=O)NC4CCCCC4)cc3C(=O)N([C@@H](C)CO)C[C@@H]2C)cc1,2.7%
17,CN1CCN(C(=O)C[C@H]2C[C@H]3c4cc(NC(=O)C5CCC5)ccc4O[C@H]3[C@H](CO)O2)CC1,1.39%
18,CC1CCN(C(=O)COC(=O)c2cc(=O)[nH]c3ccccc23)CC1,60.1% (active)
19,CO[C@H]1CN(C)C(=O)c2ccc(NS(=O)(=O)c3cn(C)cn3)cc2OC[C@@H](C)N(C)C[C@@H]1C,-7.11%
20,Cc1noc(C)c1NC(=O)Nc1ccc2c(c1)C(=O)N([C@H](C)CO)C[C@H](C)[C@H](CN(C)Cc1ccc(C(=O)O)cc1)OCCCC[C@H](C)O2,-3.6%
21,C[C@H](CO)N1C[C@H](C)[C@@H](CN(C)Cc2ccc(C(=O)O)cc2)Oc2ccc(NS(=O)(=O)c3cn(C)cn3)cc2CC1=O,-1.15%
22,COc1ccc(-c2nnc(SCc3cccnc3)o2)cc1,52.4% (active)
23,COc1ccccc1-c1cnc2c(c1)C(=O)N([C@H](C)CO)C[C@H](C)[C@H](CN(C)Cc1cccnc1)O2,-8.49%
24,O=C(CSc1nc2ccccc2[nH]1)c1cccs1,79.4% (active)
25,COc1ccccc1S(=O)(=O)N[C@@H]1CC[C@H](CC(=O)N2CCN(C)CC2)O[C@@H]1CO,0.975%
